Measured values from PubChem BioAssay (NCATS).
Results filed as inconclusive are left out. Activity calls are given as the source filed them. Calls follow the shape of the dose curve; as a rule, active = well fitted inhibition curve with a large enough effect in the signal ratio, with a control signal flat (not every such curve was filed as active); inconclusive = small, poorly fitted or top-dose-only effect, or effect the other way, or a change in a side signal; inactive = no such curve, though single readings can be large or run the other way; the % refers to the signal ratio.

What follows are compounds tested against Peroxisome proliferator-activated receptor delta (Homo sapiens) (UniProt Q03181) (assay: qHTS assay for small molecule antagonists of peroxisome proliferator-activated receptor delta signaling (AID 588535)). Settings: HEK293T PPARd-UAS-bla, beta-lactamase FRET ratio, 18 h; series mostly up to 76.7 µM.
Excerpt: NIH Chemical Genomics Center [NCGC] U.S. Environmental Protection Agency [EPA] National Institutes of Environmental Health Sciences [NIEHS] National Toxicology Program [NTP] NCGC Assay Overview The Peroxisome proliferator-activated receptors (PPARs) are lipid-activated transcription factors of the nuclear receptor superfamily with three distinct subtypes namely PPAR alpha, PPAR delta (also called PPAR beta) and PPAR gamma. All these subtypes heterodimerizes with Retinoid X receptor (RXR) and have different physiological functions. […] This role of PPAR delta implicates the potential use of its ligands in the treatment of metabolic disorders.
NCGC Assay Protocol Summary Using a beta-lactamase reporter-gene under control Peroxisome Proliferator-Activated Receptor delta (PPAR-delta) response element, a cell-based assay [GeneBLAzer (PPAR-delta-UAS-bla assay developed by Invitrogen] was used to measure PPAR-delta ligands signaling. GeneBLAzer PPAR-delta-UAS-bla HEK293T cells were used with assay medium containing 2% charcoal/dextran FBS. The assay was performed in clear bottom black Greiner 1536-well plates. Library compounds were measured for their ability to inhibit the reporter gene activity. Compounds were screened in a titration series in 1536-well format. The fluorescence intensity (405 nm excitation, 460/530 nm emission) was measured using an EnVision plate reader. […] Concentration-response titration points for each compound were fitted to the Hill equation yielding concentrations of half-maximal inhibition (IC50) and maximal response (efficacy) values. qHTS protocol for PPAR-delta beta-lactamase assay in antagonist mode [Step] [Parameter] [Value] [Description] 1. Reagent; 5 uL; 4000 cells/well 2. Incubation; 37 C for 5 hrs 3. Compounds; 23 nL; 0.59 nM to 92 uM 4. […] Incubation; 37 C for 18 hrs 7. Detection reagent; 1 uL of CCF4-dye 8. Incubation; RT for 2 hrs 9. Detection; Fluorescence; Envision plate reader

Chain of Peroxisome proliferator-activated receptor delta (Homo sapiens) (Q03181 whole entry, looked up): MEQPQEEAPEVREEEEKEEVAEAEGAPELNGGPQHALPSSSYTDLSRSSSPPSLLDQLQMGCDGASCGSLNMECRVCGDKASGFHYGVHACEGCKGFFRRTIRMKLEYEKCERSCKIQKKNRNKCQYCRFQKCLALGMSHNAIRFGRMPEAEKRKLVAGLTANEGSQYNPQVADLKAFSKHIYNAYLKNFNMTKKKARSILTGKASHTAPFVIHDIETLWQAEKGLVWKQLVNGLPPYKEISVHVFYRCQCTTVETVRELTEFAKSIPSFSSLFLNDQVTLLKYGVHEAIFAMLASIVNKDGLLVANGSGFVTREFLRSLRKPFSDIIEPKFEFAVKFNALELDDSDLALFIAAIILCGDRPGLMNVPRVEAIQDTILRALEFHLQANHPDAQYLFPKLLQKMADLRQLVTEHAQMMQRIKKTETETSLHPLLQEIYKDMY

| Structure (SMILES) | outcome |
| --- | --- |
| Cc1cc(O)cc(C)c1Cl | inactive |
| COc1ccc(O)cc1 | inactive |
| FC(F)(F)C(Cl)Br (stereo not drawn) | inactive |
| CCCC(O)C(CC)CO (stereo not drawn) | inactive |
| Cc1cc(C)nc(NS(=O)(=O)c2ccc(N)cc2)n1 | inactive |
| CC1CC(OC(=O)c2ccccc2O)CC(C)(C)C1 (stereo not drawn) | inactive |
| CC(C)=CCC/C(C)=C/CO | inactive |
| COC(=O)c1ccc(O)cc1 | inactive |
| Cc1c(C(=O)NCCO)[n+](=O)c2ccccc2n1[O-] | inactive |
| CC(=O)Nc1ccccc1 | inactive |
| Nc1ccc(S(=O)(=O)c2ccc(N)cc2)cc1 | inactive |
| CCCCCC(N)=O | inactive |
| CC(=O)NS(=O)(=O)c1ccc(N)cc1 | inactive |
| O=C1C(c2[nH]c3ccccc3c2O)=Nc2ccccc21 | inactive |
| CCN(CC)C(=O)c1cccc(C)c1 | inactive |
| CCCCCCCC(=O)OCC(COC(=O)CCCCCCC)OC(=O)CCCCCCC | inactive |
| Cc1ccc(C(C)C)c(O)c1 | inactive |
| O=C(c1ccccc1)C(O)c1ccccc1 (stereo not drawn) | inactive |
| Cc1c(N(C)C)c(=O)n(-c2ccccc2)n1C | inactive |
| O=C(O)CCCCC1CCSS1 (stereo not drawn) | inactive |
| C=CCNC(N)=S | inactive |
| CCCCCCCCCCCCCCCCCCO | inactive |
| CC(=O)OCC(COC(C)=O)OC(C)=O | inactive |
